# Screening data as filed in PubChem BioAssay.
# CDC25B-CDK2 inh: human CDC25B-CDK2/CyclinA binding inhibition; z-score (concentration not given with the values); AID 1259370; 94,000 tested, 0.72% active; HTRF CDC25B-CDK2/CyclinA binding, anti-His/anti-Flag; stronger effect = higher value; P30305+P24941; in the data active = z-score above about 3.2
# HIV TAR-Tat: HIV-1 TAR-Tat binding disruption; HIV-1 TAR RNA, Tat peptide displacement FRET; stronger effect = higher value; z-score (test concentration not listed); AID 1259389; 100,000 tested, 0.6% active; active = z-score of 3 or more in at least 2 runs
# Numbers without * were called inactive; / = no result shown. Hits are enriched below; roughly 0.9% of the tested compounds scored in any of these assays.
SMILES,CDC25B-CDK2 inh,HIV TAR-Tat
CC(C)c1ccc(OCC(=O)Nc2nnc3n2CCS3)cc1,/,0.11
Cc1cc(C)n2c(n1)nc1ccccc12,-2.1,/
Cc1nc(-c2ccccc2)c(-c2ccccc2)s1,-0.54,1.7
O=S1(=O)C[C@H](NCCc2ccc(Cl)cc2)[C@@H](S(=O)(=O)c2ccc(F)cc2)C1,-1.1,-0.13
Nc1c(-c2nc(-c3ccc4c(c3)OCO4)no2)nnn1-c1ccc(Br)cc1,/,0.46
NC(=O)c1sc2nc(N3CCCC3)c3c(c2c1N)CCCC3,-1.8,-0.03
O=C(NCc1cccc(Cl)c1)c1sc(=S)n2c1[nH]c(=O)c1ccccc12,/,2.9
COc1ccc(C2CC(=O)N3CN(c4ccc(Cl)cc4)CSC3=C2C#N)c(OC)c1 (stereo not given),6*,0.43
Cc1cc2nc(NC3=NCN(CCCN4CCOCC4)CN3)nc(C)c2cc1C,0.99,0.9
Cc1ccc(-c2cc3c4c(C)n(C5CCCCC5)c(C)c4c(C)nn3c2)o1,-0.58,17*
Cc1ncc(-c2ccc(S(=O)(=O)Nc3ccc4c(c3)OCCO4)cc2)o1,/,0.58
COc1cccc(NS(=O)(=O)c2ccc3c(c2)oc(=O)n3C)c1,-1.1,1.5
Cc1ccc(C2CC(=O)N3CN(C)CSC3=C2C#N)cc1 (stereo not given),0.82,0.37
Cc1ccc(C2CC(=O)N3CN(C(C)c4ccccc4)CSC3=C2C#N)cc1 (stereo not given),5*,1.2
CCCCCCC(=O)Nc1ccc2nc3c(=O)[nH]c(=O)[nH]c3nc2c1,1.6,-0.11
CCOC(=O)N1CCN(c2cc(NCCCC(=O)O)c3c4c(onc24)-c2ccccc2C3=O)CC1,-0.95,0.69
COc1cccc2c1Oc1nc(-c3cc(Br)ccc3O)[nH]c(=O)c1C2,-0.82,18*
COc1ccc(-c2nnc3c4cc5c(cc4n(Cc4ccccc4)cc2-3)OCCO5)cc1OC,2,0.88
CCSc1ncc(Cl)c(C(=O)Oc2ccc(F)cc2)n1,-1.4,2.2
O=C(CCSCc1cnn(-c2ccccc2)c1-n1cccc1)NCC1CCCO1 (stereo not given),-1.4,-1
O=C(O)c1noc2nc[nH]c(=O)c12,0.25,0.41
Cc1sc(-n2cccc2)c(C(C)NC(=O)Nc2ccc(Br)cc2F)c1C (stereo not given),-2.2,0.52
CSc1sc(C(=O)NC(=O)Nc2ccc(Cl)cc2)c2c1-c1nocc1CC2,13*,/
CCC(NC(=O)CCc1c(C)nc2c(c1C)c(=O)n(C)c(=O)n2C)c1cccs1 (stereo not given),-1.7,0.38
CCCCS(=O)(=O)c1oc(-c2ccc(F)cc2)nc1S(=O)(=O)c1ccc(F)cc1,-3.3,-1.3
SMILES,CDC25B-CDK2 inh,HIV TAR-Tat
COc1ccc(N2CSC3=C(C#N)C(c4cccs4)CC(=O)N3C2)cc1 (stereo not given),1.6,-0.62
CC1CCCC(C)N1CCCNC(=O)C1CCCN(S(=O)(=O)N2CCOCC2)C1 (stereo not given),/,7.3
O=C(NCc1ccc2c(c1)OCO2)c1ccc2nc3[nH]c4ccccc4c3nc2c1,/,1.7
O=S(=O)(O)c1ccc2[nH]c(=S)sc2c1,-0.66,/
O=C(CSCC(=O)Nc1cccc(C(F)(F)F)c1)Nc1ccccc1,-1.5,/
c1ccc(CN2CCc3nc(N4CCN(c5ccccn5)CC4)ncc3C2)cc1,/,0.02
O=C1Cc2cc(S(=O)(=O)NCc3ccccc3)ccc2N1,/,1.4
COc1ccc(OC)c(NC(=O)NC(C)c2c(-n3cccc3)sc3c2CCCC3)c1 (stereo not given),-5.1,-0.12
Clc1cccc(Nc2c3c(nc4ncnn24)CCCC3)c1,/,1.1
COc1ccc(C(=O)Cn2c3ccccc3n3nc(-c4ccco4)nc23)cc1,-5.4,7.1*
CCOC(=O)c1ccc(NC2=C(N3CCCCC3)C(=O)c3ccccc3C2=O)cc1,17*,/
COc1ccc(Br)cc1CNc1cc(C)cc(C)c1,-2.1,0.4
Cc1nonc1NC(=O)N1CCOCC1,-1.4,1.3
O=c1c2c(nc3cc(-c4ccco4)[nH]n13)CSC2,19*,/
CC(=O)N1CCOc2ccc(S(=O)(=O)N3CCC(C(=O)NC4CCC(C)CC4)CC3)cc21 (stereo not given),/,3.6
COc1ccc(C2CC(=O)N3CN(c4ccc(F)cc4)CSC3=C2C#N)c(OC)c1 (stereo not given),4.4*,-2.1
COc1ccc(N2CCN(c3ncc4c(n3)CCN(Cc3ccc(OC)cc3OC)C4)CC2)cc1,/,0.56
CCC(C(=O)NCCc1cccs1)n1nc(C)c2sc3ccccc3c2c1=O (stereo not given),-1.1,1.5
O=C1C=CC(=C(c2ccc(O)cc2)c2ccc(O)cc2)C=C1,/,-0.04
CCOC(=O)c1ccc(N2CSC3=C(C#N)C(c4ccc(SC)cc4)CC(=O)N3C2)cc1 (stereo not given),5.1*,-2.3
Nc1cccc(C2NC(=O)CS2)c1 (stereo not given),10*,0.9
CCOCCCNc1cc(N2CCOCC2)c2noc3c2c1C(=O)c1ccccc1-3,0.63,6.8*
COc1ccc(-c2onc(C)c2C)cc1S(=O)(=O)N1CCN(c2ncccn2)CC1,/,1.4
Clc1cccc(-c2nnc3sc(-c4ccco4)nn23)c1,-1.3,1.9
O=C1CCCc2cc(S(=O)(=O)N3CCN(c4ccccn4)CC3)ccc2N1,/,0.61
SMILES,CDC25B-CDK2 inh,HIV TAR-Tat
CC1CC[C@@]2(CO1)O[C@H]1C[C@H]3[C@@H]4CC[C@@H]5C[C@@H](O[C@@H]6O[C@H](CO)[C@H](O)[C@H](O)[C@H]6O[C@@H]6O[C@H](CO)[C@@H](O)[C@H](O)[C@H]6O)CC[C@]5(C)[C@H]4CC[C@]3(C)[C@H]1[C@@H]2C (stereo not given in full),/,1.6
Cc1nc(Nc2ncc3c(n2)CC(c2ccco2)CC3=O)nc2ccccc12 (stereo not given),1.1,3.4
COC(=O)c1ccc(OC)c(CN2CNc3ccccc3S2(=O)=O)c1,/,1.2
O=c1cc(-c2cc(O)c(O)c(O)c2)oc2cc(O)cc(O)c12,/,10*
Cc1ccccc1-c1noc(-c2nnn(-c3ccc(F)c(Cl)c3)c2N)n1,/,-1.4
CC(=O)N1CCOc2ccc(S(=O)(=O)N3CCC(C(=O)NC4CCCC4)CC3)cc21,/,17*
O=c1c(O[C@@H]2O[C@H](CO)[C@H](O)[C@H](O)[C@H]2O)c(-c2ccc(O)c(O)c2)oc2cc(O)cc(O)c12,/,27*
Nc1nc2n(n1)C(c1cccs1)CC(c1ccccc1Cl)N2 (stereo not given),-1.5,/
CCOCCCNc1ncnc2scc(-c3ccc(F)cc3)c12,/,-0.68
COc1ccc(OCC(=O)Nc2nn3c(-c4ccco4)nnc3s2)cc1,0.67,25*
Cc1ccc(S(=O)(=O)c2c(N)n(CCO)c3nc4ccccc4nc23)cc1,18*,/
CCOC(=O)c1[nH]c(C)c(C(=O)Nc2nnc(CC)s2)c1C,-1.1,/
CC(C)C(=O)NCC(c1ccco1)S(=O)(=O)c1cccs1 (stereo not given),/,2.1
CCCCNc1ncnc2c1nc1n2CCCCC1,/,-1.7
COc1ccc(-c2nc(=S)c3c([nH]2)Oc2ccccc2C3)cc1OC,0.7,1.6
O=C1CC(c2ccc(-c3ccccc3)cc2)c2cc3c(cc2N1)OCCO3 (stereo not given),0.36,1.2
CCOCCCNc1cc(N2CCN(C3CCCCC3)CC2)c2noc3c2c1C(=O)c1ccccc1-3,-1.8,1.5
CC(C)Cc1nnc2sc(NC(=O)c3ccco3)nn12,-0.44,11*
O=c1c(O[C@@H]2O[C@H](CO)[C@@H](O)[C@H](O)[C@H]2O)c(-c2ccc(O)c(O)c2)oc2cc(O)cc(O)c12,/,28*
CN(C)CCCNc1cc(N(C)CCO)c2noc3c2c1C(=O)c1ccccc1-3,-4,7*
